Values joined by “and” are separate entries in the source; they are usually repeats but may differ in a detail not shown here. Equal values may be shown once. Results filed as inconclusive are left out. Active and inactive are the calls of the source. Calls follow the shape of the dose curve; as a rule, active = well fitted inhibition curve with a large enough effect; inconclusive = small, poorly fitted or top-dose-only effect; inactive = no such curve, though single readings can be large or run the other way.
The molecules below were run against RecQ-like DNA helicase BLM (Homo sapiens) (UniProt P54132) (assay: qHTS for Inhibitors of Bloom's syndrome helicase (BLM): Helicase DNA unwinding fluorescent orthogonal confirmatory assay for SAR). Settings: fluorescence, orthogonal confirmation; series mostly up to 55.6 µM; activity change, negative = inhibition: at the top concentration.
Method in brief: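 Gel-based orthogonal unwinding test: native PAGE separated substrate from single-stranded product of a fluorescent DNA duplex processed by purified BLM (2mM ATP, 50mM NaCl, room temperature). Bands were quantified and normalised against no-enzyme and no-inhibitor wells.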

Chain of RecQ-like DNA helicase BLM (Homo sapiens) (P54132 whole entry, looked up): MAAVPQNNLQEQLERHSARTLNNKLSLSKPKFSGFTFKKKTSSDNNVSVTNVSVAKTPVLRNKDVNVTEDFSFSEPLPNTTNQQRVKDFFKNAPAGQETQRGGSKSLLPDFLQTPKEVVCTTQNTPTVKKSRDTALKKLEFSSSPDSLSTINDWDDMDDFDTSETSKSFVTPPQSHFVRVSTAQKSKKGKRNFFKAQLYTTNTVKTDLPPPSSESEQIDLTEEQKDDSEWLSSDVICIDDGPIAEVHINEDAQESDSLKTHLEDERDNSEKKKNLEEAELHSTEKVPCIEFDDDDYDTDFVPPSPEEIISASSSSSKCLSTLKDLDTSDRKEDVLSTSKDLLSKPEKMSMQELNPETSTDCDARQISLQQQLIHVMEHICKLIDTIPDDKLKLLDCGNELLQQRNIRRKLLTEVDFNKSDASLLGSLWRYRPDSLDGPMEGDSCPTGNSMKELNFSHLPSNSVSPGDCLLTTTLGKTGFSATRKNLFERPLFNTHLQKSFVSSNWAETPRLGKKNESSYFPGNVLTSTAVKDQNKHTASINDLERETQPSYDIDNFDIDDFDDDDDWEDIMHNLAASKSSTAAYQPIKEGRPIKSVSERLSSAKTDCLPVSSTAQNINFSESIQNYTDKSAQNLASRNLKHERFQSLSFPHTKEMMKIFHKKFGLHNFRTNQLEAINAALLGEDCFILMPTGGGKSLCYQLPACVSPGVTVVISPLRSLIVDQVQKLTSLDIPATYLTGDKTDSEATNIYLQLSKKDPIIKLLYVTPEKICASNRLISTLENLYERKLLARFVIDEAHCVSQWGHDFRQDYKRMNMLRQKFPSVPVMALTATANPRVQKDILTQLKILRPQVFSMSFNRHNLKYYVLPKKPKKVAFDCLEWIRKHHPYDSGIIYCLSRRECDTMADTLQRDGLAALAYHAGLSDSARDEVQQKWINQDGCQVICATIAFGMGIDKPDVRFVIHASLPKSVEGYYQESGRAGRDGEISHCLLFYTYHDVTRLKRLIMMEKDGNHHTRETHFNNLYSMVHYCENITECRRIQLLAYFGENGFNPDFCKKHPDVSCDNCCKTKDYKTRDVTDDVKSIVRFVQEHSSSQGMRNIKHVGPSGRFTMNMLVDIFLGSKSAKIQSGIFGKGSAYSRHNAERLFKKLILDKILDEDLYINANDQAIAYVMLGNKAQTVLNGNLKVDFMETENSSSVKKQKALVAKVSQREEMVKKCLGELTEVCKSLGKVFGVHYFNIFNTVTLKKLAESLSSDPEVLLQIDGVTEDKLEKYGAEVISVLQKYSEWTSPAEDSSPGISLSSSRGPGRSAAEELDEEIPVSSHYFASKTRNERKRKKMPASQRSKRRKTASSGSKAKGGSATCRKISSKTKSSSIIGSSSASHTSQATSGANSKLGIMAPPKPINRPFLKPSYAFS

Question: With `N#Cc1cc(NC(=O)Nc2nnc(-c3ccncc3)s2)ccc1F` as the molecule, how does the Potency read?
Answer: 1.41 µM (active)

Question: For `O=C(Nc1ccc2ccccc2c1)Nc1nnc(-c2ccccc2F)s1`, which “activity change, negative = inhibition” value is on record?
Answer: -2.28% (inactive)

Question: Which Potency does the source give for `O=c1c(Nc2ccc(Cl)c(Cl)c2)c(Nc2nnc(-c3ccncc3)s2)c1=O` here?
Answer: 14.1 µM (active)

Question: Which Potency does the source give for `O=C(Nc1ccc(Cl)c([N+](=O)[O-])c1)Nc1nnc(-c2ccc(F)cc2)s1` here?
Answer: 2.24 µM (active)

Question: Which Potency does the source give for `O=C(Nc1cc(F)cc(F)c1)Nc1nnc(-c2ccncc2)s1` here?
Answer: 15.8 µM (active)

Question: For `O=C(Nc1ccc2ccccc2c1)Nc1nnc(-c2cccnc2)s1`, which Potency is on record?
Answer: 10 µM (active)

Question: Which “activity change, negative = inhibition” value does the source give for `COc1ccc(-c2nnc(NC(=O)Nc3ccc4ccccc4c3)s2)cc1OC` here?
Answer: -6.42% (inactive)

Question: `CN1CCN(c2nnc(NC(=O)Nc3ccc(Cl)c(Cl)c3)s2)CC1` was tested. Which “activity change, negative = inhibition” value did it give?
Answer: 8.47% (inactive)

Question: With `O=C(Nc1ccccc1)Nc1nnc(-c2ccncc2)s1` as the molecule, how does the “activity change, negative = inhibition” value read?
Answer: 1.11% (inactive)

Question: `CCOc1ccc(NC(=O)Nc2ccc(-c3nc4ccccc4[nH]3)cc2)cc1` was tested. Which “activity change, negative = inhibition” value did it give?
Answer: -5.73% (inactive)

Question: Which Potency does the source give for `Cc1cc(NC(=O)Nc2nnc(-c3ccncc3)s2)ccc1Cl` here?
Answer: 7.94 µM (active)

Question: Which Potency does the source give for `O=C(Nc1ccc(Cl)c(Cl)c1)Nc1nc(-c2ccncc2)cs1` here?
Answer: 28.2 µM (active)

Question: `O=C(Nc1ccc(Cl)c([N+](=O)[O-])c1)Nc1nnc(-c2ccncc2)s1` was tested. Which Potency did it give?
Answer: 1 µM (active)

Question: `Cc1cc(NC(=O)Nc2nnc(-c3ccncc3)s2)ccc1F` was tested. Which Potency did it give?
Answer: 15.8 µM (active)

Question: How did the Potency turn out when `N#Cc1cc(NC(=O)Nc2nnc(-c3ccncc3)s2)ccc1-c1cn[nH]c1` was run?
Answer: 1.58 µM (active) and 7.08 µM (active)

Question: Which “activity change, negative = inhibition” value does the source give for `O=C(Nc1ccc(F)c(C(F)(F)F)c1)Nc1nc(-c2ccncc2)cs1` here?
Answer: -3.13% [at 53.6 µM] (inactive)

Question: `CCCCCCNC(=O)Nc1nnc(-c2ccncc2)s1` was tested. Which “activity change, negative = inhibition” value did it give?
Answer: 7.51% (inactive)

Question: Which Potency does the source give for `O=C(Nc1ccc(N2CCOCC2)c(C(F)(F)F)c1)Nc1nnc(-c2ccncc2)s1` here?
Answer: 28.2 µM (active)

Question: For `O=C(Nc1ccc(Cl)c(C(F)(F)F)c1)Nc1cccc(-c2ccncc2)n1`, which Potency is on record?
Answer: 20 µM (active)

Question: How did the “activity change, negative = inhibition” value turn out when `O=C(Nc1ccc2ccccc2c1)Nc1nnc(-c2ccncc2)o1` was run?
Answer: -6.58% (inactive)

Question: Which Potency does the source give for `N#Cc1ccc(NC(=O)Nc2nnc(-c3ccncc3)s2)cc1` here?
Answer: 7.94 µM (active)

Question: With `O=C(Nc1ccc2c(c1)OCCO2)Nc1nnc(-c2ccncc2)s1` as the molecule, how does the “activity change, negative = inhibition” value read?
Answer: 8.77% (inactive)

Question: With `O=C(Nc1ccc2ccccc2c1)Nc1nnc(C2CCCCC2)s1` as the molecule, how does the “activity change, negative = inhibition” value read?
Answer: 10.8% (inactive)

Question: With `O=C(Nc1ccc(F)nc1)Nc1nnc(-c2ccncc2)s1` as the molecule, how does the Potency read?
Answer: 22.4 µM (active)

Question: Which “activity change, negative = inhibition” value does the source give for `O=C(Cc1nnc(-c2ccncc2)s1)Nc1ccc(F)c(C(F)(F)F)c1` here?
Answer: -13.6% [at 53.6 µM] (inactive)

Question: How did the “activity change, negative = inhibition” value turn out when `O=C(Nc1ccc(Cl)c(Cl)c1)Nc1nnc(C2CCCCC2)s1` was run?
Answer: -3.65% (inactive)

Question: With `O=C(Nc1cc(C(F)(F)F)cc(C(F)(F)F)c1)Nc1nnc(-c2ccncc2)s1` as the molecule, how does the Potency read?
Answer: 12.6 µM (active)

Question: For `O=C(Nc1ccc(Cl)nc1)Nc1nnc(-c2ccncc2)s1`, which Potency is on record?
Answer: 6.31 µM (active)

Question: Which Potency does the source give for `O=C(Nc1nnc(-c2ccncc2)s1)Nc1ccc(Cl)cc1Cl` here?
Answer: 31.6 µM (active)

Question: `O=C(Nc1ccc2ccccc2c1)Nc1nnc(-c2ccc(Cl)cc2)s1` was tested. Which “activity change, negative = inhibition” value did it give?
Answer: -10.2% (inactive)

Question: With `CC(=O)c1ccc(NC(=O)Nc2nnc(-c3ccncc3)s2)cc1` as the molecule, how does the “activity change, negative = inhibition” value read?
Answer: 3.44% (inactive)

Question: `Cc1cc(NC(=O)Nc2cccc(-c3ccncc3)n2)ccc1Cl` was tested. Which Potency did it give?
Answer: 4.47 µM (active) and 3.55 µM (active)

Question: `S=C(Nc1ccc(Cl)c(Cl)c1)Nc1nnc(-c2ccncc2)o1` was tested. Which “activity change, negative = inhibition” value did it give?
Answer: 1.29% (inactive)

Question: With `O=C(Nc1ccc(-c2nc3ccccc3[nH]2)cc1)Nc1ccc2occc2c1` as the molecule, how does the “activity change, negative = inhibition” value read?
Answer: -6.03% (inactive)

Source: PubChem BioAssay AID720555 (National Center for Advancing Translational Sciences (NCATS), 2013)
